From the supplement of paper PMC8728848
About 410 targets per protein were measured; listed, in parts, are those with the strongest signals and a random draw of the rest.

Legend:
Experiment in all cases: glycan array binding signal (z-score within array); higher = stronger binding
Conditions in all cases: glycan notation: IUPAC condensed, linker removed
[1] = biological target: Fuc(a1-2)Gal(b1-3)GalNAc(a1-3)[Fuc(a1-2)]Gal(b1-4)Glc
Procedure, shortened: (§1)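 Glycan array binding is given as a within-array Z-score, which can be read as non-binding when negative. The arrays, 3228 of them, came from the Consortium for Functional Glycomics database and were retained only where the protein sequence was available. Z-scores were averaged across arrays of the same protein sequence at different concentrations or buffers and across linkers.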

[2] = biological target: Fuc(a1-2)Gal(b1-3)[Fuc(a1-4)]GlcNAc(b1-2)Man(a1-3)[Fuc(a1-2)Gal(b1-3)[Fuc(a1-4)]GlcNAc(b1-2)Man(a1-3)]Man(b1-4)GlcNAc(b1-4)GlcNAc
Procedure, shortened: as §1

[3] = biological target: Fuc(a1-2)Gal(b1-4)GlcNAc(b1-3)Gal(b1-4)GlcNAc(b1-2)Man(a1-3)[Fuc(a1-2)Gal(b1-4)GlcNAc(b1-3)Gal(b1-4)GlcNAc(b1-2)Man(a1-6)]Man(b1-4)GlcNAc(b1-4)GlcNAc
Procedure, shortened: as §1

[4] = biological target: Fuc(a1-2)Gal(b1-4)[Fuc(a1-3)]GlcNAc(b1-2)[Fuc(a1-2)Gal(b1-4)[Fuc(a1-3)]GlcNAc(b1-4)]Man(a1-3)[Fuc(a1-2)Gal(b1-4)[Fuc(a1-3)]GlcNAc(b1-2)Man(a1-6)]Man(b1-4)GlcNAc(b1-4)GlcNAc
Procedure, shortened: as §1

[5] = biological target: Fuc(a1-2)Gal6S(b1-3)GlcNAc6S
Procedure, shortened: as §1

Fuc(a1-2)[Gal(a1-3)]Gal = biological target: Fuc(a1-2)[Gal(a1-3)]Gal
Procedure, shortened: as §1

[6] = biological target: Fuc(a1-2)[Gal(a1-3)]Gal(b1-3)GlcNAc(b1-3)GalNAc
Procedure, shortened: as §1

[7] = biological target: Fuc(a1-2)[GalNAc(a1-3)]Gal(b1-3)GlcNAc(b1-2)Man(a1-3)[Fuc(a1-2)[GalNAc(a1-3)]Gal(b1-3)GlcNAc(b1-2)Man(a1-6)]Man(b1-4)GlcNAc(b1-4)[Fuc(a1-6)]GlcNAc
Procedure, shortened: as §1

[8] = biological target: Fuc(a1-2)[GalNAc(a1-3)]Gal(b1-3)GlcNAc(b1-6)GalNAc
Procedure, shortened: as §1

[9] = biological target: Fuc(a1-2)[GalNAc(a1-4)]Gal(b1-4)GlcNAc
Procedure, shortened: as §1

[10] = biological target: Fuc(a1-3)[Gal(b1-4)]GlcNAc(b1-3)Gal(b1-4)[Fuc(a1-3)]GlcNAc(b1-3)Gal(b1-4)[Fuc(a1-3)]GlcNAc
Procedure, shortened: as §1

[11] = biological target: Gal(a1-3)Fuc(a1-2)Gal(b1-4)GlcNAc(b1-3)[Gal(a1-3)Fuc(a1-2)Gal(b1-4)GlcNAc(b1-6)]GalNAc
Procedure, shortened: as §1

Gal(a1-3)Gal(b1-3)GlcNAc = biological target: Gal(a1-3)Gal(b1-3)GlcNAc
Procedure, shortened: as §1

[12] = biological target: Gal(a1-3)Gal(b1-4)GlcNAc(b1-2)Man(a1-3)[Gal(a1-3)Gal(b1-4)GlcNAc(b1-2)Man(a1-6)]Man(b1-4)GlcNAc(b1-4)GlcNAc
Procedure, shortened: as §1

[13] = biological target: Gal(a1-4)Gal(b1-3)GlcNAc(b1-2)Man(a1-3)[Gal(a1-4)Gal(b1-3)GlcNAc(b1-2)Man(a1-6)]Man(b1-4)GlcNAc(b1-4)GlcNAc
Procedure, shortened: as §1

[14] = biological target: Gal(a1-4)Gal(b1-4)GlcNAc(b1-3)Gal(b1-4)Glc
Procedure, shortened: as §1

[15] = biological target: Gal(b1-3)GlcNAc(a1-6)Gal(b1-4)GlcNAc
Procedure, shortened: as §1

Gal(b1-3)GlcNAc6S = biological target: Gal(b1-3)GlcNAc6S
Procedure, shortened: as §1

[16] = biological target: Gal(b1-3)[Neu5Ac(a2-6)]GlcNAc(b1-4)Gal(b1-4)Glc
Procedure, shortened: as §1

[17] = biological target: Gal(b1-4)GlcNAc(b1-2)Man(a1-3)Man(b1-4)GlcNAc(b1-4)GlcNAc
Procedure, shortened: as §1

[18] = biological target: Gal(b1-4)GlcNAc(b1-2)Man(a1-3)[Gal(b1-4)GlcNAc(b1-2)Man(a1-6)]Man(b1-4)GlcNAc(b1-4)GlcNAc
Procedure, shortened: as §1

[19] = biological target: Gal(b1-4)GlcNAc(b1-2)[Gal(b1-4)GlcNAc(b1-4)]Man(a1-3)[GlcNAc(b1-4)][Gal(b1-4)GlcNAc(b1-2)Man(a1-6)]Man(b1-4)GlcNAc(b1-4)GlcNAc
Procedure, shortened: as §1

[20] = biological target: Gal(b1-4)GlcNAc(b1-2)[Gal(b1-4)GlcNAc(b1-6)]Man(a1-6)[Gal(b1-4)GlcNAc(b1-2)Man(a1-3)]Man(b1-4)GlcNAc(b1-4)[Fuc(a1-6)]GlcNAc
Procedure, shortened: as §1

[21] = biological target: Gal(b1-4)GlcNAc(b1-3)Gal(b1-4)GlcNAc(b1-2)Man(a1-3)[Gal(b1-4)GlcNAc(b1-3)Gal(b1-4)GlcNAc(b1-2)Man(a1-6)]Man(b1-4)GlcNAc(b1-4)[Fuc(a1-6)]GlcNAc
Procedure, shortened: as §1

[22] = biological target: Gal(b1-4)GlcNAc(b1-3)Gal(b1-4)GlcNAc(b1-3)Gal(b1-4)GlcNAc(b1-2)Man(a1-3)[Gal(b1-4)GlcNAc(b1-3)Gal(b1-4)GlcNAc(b1-3)Gal(b1-4)GlcNAc(b1-2)Man(a1-6)]Man(b1-4)GlcNAc(b1-4)GlcNAc
Procedure, shortened: as §1

[23] = biological target: Gal(b1-4)GlcNAc(b1-3)Gal(b1-4)GlcNAc(b1-3)[Gal(b1-4)GlcNAc(b1-3)Gal(b1-4)GlcNAc(b1-6)]GalNAc
Procedure, shortened: as §1

Gal(b1-6)Gal = biological target: Gal(b1-6)Gal
Procedure, shortened: as §1

Gal3S(b1-4)Glc = biological target: Gal3S(b1-4)Glc
Procedure, shortened: as §1

Gal4S6S(b1-4)GlcNAc = biological target: Gal4S6S(b1-4)GlcNAc
Procedure, shortened: as §1

B1: FliC (Clostridium difficile) (protein)
chain: MRVNTNVSALIANNQMGRNVNGQSKSMEKLSSGVRIKRAADDAAGLAISEKMRAQIKGLDQAGRNVQDGISVVQTAEGSLEETGNILQRMRTLSLQSANEINNTEEREKIADELTQLKDEIERISSSTEFNGKKLLDGTSSTIRLQVGASYGTNVSGTSNNNNEIKIQLVNTASIMASAGITTASIGSMKAGGTTGTDAAKTMVSSLDAALKSLNSSRAKLGAQQNRLESTQNNLNNTLENVTAAESRIRDTDVASEMVNLSKMNILVQASQSMLAQANQQPQGVLQLLG
For B1, the “glycan array binding signal (z-score)” value [1] was 0.883, the “glycan array binding signal (z-score)” value [2] was 0.721 and the “glycan array binding signal (z-score)” value [3] was 0.257. For the same binder, the “glycan array binding signal (z-score)” value [4] was 0.298, the “glycan array binding signal (z-score)” value [5] was 0.013 and the “glycan array binding signal (z-score)” value (Fuc(a1-2)[Gal(a1-3)]Gal) was 0.187. For the same binder, the “glycan array binding signal (z-score)” value [6] was 0.173, the “glycan array binding signal (z-score)” value [7] was 1.26 and the “glycan array binding signal (z-score)” value [8] was -0.176. For the same binder, the “glycan array binding signal (z-score)” value [9] was -0.165, the “glycan array binding signal (z-score)” value [10] was -0.069 and the “glycan array binding signal (z-score)” value [11] was -0.356. The “glycan array binding signal (z-score)” value (Gal(a1-3)Gal(b1-3)GlcNAc) was 4.21, the “glycan array binding signal (z-score)” value [12] was 8.29 and the “glycan array binding signal (z-score)” value [13] was 4.1. The “glycan array binding signal (z-score)” value [14] was 0.243, the “glycan array binding signal (z-score)” value [15] was -0.584 and the “glycan array binding signal (z-score)” value (Gal(b1-3)GlcNAc6S) was -0.373. For the same binder, the “glycan array binding signal (z-score)” value [16] was -0.467, the “glycan array binding signal (z-score)” value [17] was -0.407 and the “glycan array binding signal (z-score)” value [18] was 0.049. For the same binder, the “glycan array binding signal (z-score)” value [19] was -0.113, the “glycan array binding signal (z-score)” value [20] was 0.28 and the “glycan array binding signal (z-score)” value [21] was 2.39. For the same binder, the “glycan array binding signal (z-score)” value [22] was 2.15, the “glycan array binding signal (z-score)” value [23] was 2.33 and the “glycan array binding signal (z-score)” value (Gal(b1-6)Gal) was 0.447. For the same binder, the “glycan array binding signal (z-score)” value (Gal3S(b1-4)Glc) was -0.03 and the “glycan array binding signal (z-score)” value (Gal4S6S(b1-4)GlcNAc) was -0.316.
